This is a sample that favours compounds with a hit; in the whole collection about 0.5% have one here.
phage Ecoli inh: growth loss of phage-infected E. coli, primary screen, RecBCD inhibitor project, absorbance, with phage, HTS. inhibition, % at 11.9 µM. 360,000 tested, 0.26% active; in the data active = inhibition above about 11%
E coli growth-1: E. coli growth inhibition, primary screen, OD600. Escherichia coli growth, 23 h; hits give low values. OD600 absorbance (concentration not given with the values). 330,000 tested, 0.21% active;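 active = OD600 absorbance below the run mean of sample wells minus 3.6 SD, in any replicate, cut at about 0.56 in these data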
E coli growth-2: E. coli V3065 growth inhibition, primary screen, counter-screen for AddAB inhibitor project, absorbance, OD600 | 18 h | inhibition, % at 11.9 µM | 330,000 tested, 0.27% active;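 active = inhibition above the campaign's mean inhibition across all tested compounds plus 3 SD, cut at about 9.9% in these data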;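 also: uninfected addAB+ strain grown without phage in ampicillin broth; 0% = DMSO wells and 100% = ciprofloxacin 0.95 µg/ml wells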
AddAB inh: growth inhibition of E. coli expressing H. pylori AddAB, primary screen, AddAB inhibitor project, absorbance; AID 435030, 2010; inhibition, % at 11.9 µM; 330,000 tested, 0.29% active; in the data active = inhibition above about 12%;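 also: 0% = vehicle wells of infected cells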
Tat export inh: E. coli Tat export inhibitors, primary screen, MC4100, TorA-mCherry reporter, fluorescence, single point; inhibition, % at 10 µM; 340,000 tested, 0.036% active;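 active = mean replicate inhibition at least 50% and at least half of replicates individually reaching 50%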;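 also: exported cargo escapes ClpAP degradation while cytoplasmic cargo is degraded and loses fluorescence; 0% = median of neutral control wells and 100% = median of NaSCN control wells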
Numbers without * were called inactive; · = not tested or not shown.

SMILES	phage Ecoli inh	E coli growth-1	E coli growth-2	AddAB inh	Tat export inh
CC(C)(C)OC(=O)NCCCCC(NC(=O)c1[nH]cnc1C(=O)Nc1ccc(CNC(=O)OC(C)(C)C)cc1)C(=O)OC(C)(C)C (stereo not given)	·	0.74	·	·	·
CCCOc1ccc(C(=O)NNC(=S)NC(C)=O)cc1	6.8	0.273*	-7.1	3.7	-19.2
Cc1noc(NS(=O)(=O)c2ccc(N/C=C\C(=O)c3ccncc3)cc2)c1C	3.2	0.694	4.0	9.6	5.2
C[N+]1([O-])C2Cc3cc4c(cc3C1Cc1cc3c(cc12)OCO3)OCO4 (stereo not given)	·	0.699	·	·	·
O=[N+]([O-])c1ccc(C(O)C(CO)NC(=S)Nc2ccccc2)cc1 (stereo not given)	1.9	0.687	2.6	0.8	1.0
COc1ccc(Cl)cc1C(=O)Nc1ccc(NC(C)=O)cc1	4.0	0.709	0.5	0.8	-3.9
O=C1CCC(c2ccc(-n3ccnc3)cc2)=NN1	5.7	0.477*	1.2	-0.2	23.6
COc1cccc(C=NNc2ncnc(Cl)c2N)c1O	·	0.175*	·	·	·
OC(CNCCC1C=Nc2ccccc21)Cn1c2ccc(Cl)cc2c2cc(Cl)ccc21 (stereo not given)	4.7	0.054*	0.5	2.6	-0.9
COc1ccccc1OCC(=O)NN=CC=Cc1ccc([N+](=O)[O-])o1	·	0.365*	·	·	·
Nc1ccc2oc(-c3cccc(Br)c3)nc2c1	·	0.69	-1.1	-0.9	-2.2
O=C(OC[C@H]1O[C@@H](OC(=O)c2cc(O)c(O)c(OC(=O)c3cc(O)c(O)c(O)c3)c2)[C@H](OC(=O)c2cc(O)c(O)c(OC(=O)c3cc(O)c(O)c(O)c3)c2)[C@@H](OC(=O)c2cc(O)c(O)c(OC(=O)c3cc(O)c(O)c(O)c3)c2)[C@@H]1OC(=O)c1cc(O)c(O)c(OC(=O)c2cc(O)c(O)c(O)c2)c1)c1cc(O)c(O)c(OC(=O)c2cc(O)c(O)c(O)c2)c1	·	·	30.2*	27.6*	·
CN(C)C=NC1=C(C#N)C(c2ccc(Br)cc2)c2ccc3ccccc3c2O1 (stereo not given)	·	0.66	·	·	·
NC1=NC[C@@H](CC2CCCCC2)N1CCc1cc(C(F)(F)F)cc(C(F)(F)F)c1	·	0.0625*	-1.1	-1.9	-4.6
Cc1cc(NN=Cc2ccncc2)nc2ccccc12	·	0.627	·	·	·
CON=C(C(=O)NC1C(=O)N2C(C(=O)O)=C(COC(C)=O)CSC12)c1csc(N)n1 (stereo not given)	·	0.063*	·	·	·
CCn1c(C)nc2cc(C(=O)N/N=C/c3ccc(O)c(O)c3O)ccc21	21.1*	·	·	·	10.2
O=C(NN=Cc1ccc2c(c1)OCO2)c1ccc(Cn2cc([N+](=O)[O-])cn2)o1	·	0.687	·	·	·
CCOc1ccc(N(CC(=O)Nc2ccc(F)c(F)c2)S(=O)(=O)c2c(C)noc2C)cc1	3.0	0.671	1.3	5.4	1.0
COc1ccc(C=NNC(=O)c2cccnc2)cc1CN1CCOCC1	·	0.685	·	·	·
CS(=O)(=O)c1ccc(C(O)C(CF)NC(=O)C(Cl)Cl)cc1 (stereo not given)	·	0.06*	·	·	·
O=C(Nc1cccnc1)Nc1ccccc1Cl	3.7	0.699	0.0	0.5	-7.1
C[n+]1ccn(CC(=O)c2cccs2)c1	2.4	0.626	2.9	4.0	-9.5
O=[N+]([O-])c1ccc(OC(F)F)c(C=Nn2cnnc2)c1	·	0.669	·	·	·
CCOc1ccc(NC(=O)COC(=O)CC2CCCCC2)cc1	12.1*	0.69	-1.4	-0.1	-11.1
SMILES	phage Ecoli inh	E coli growth-1	E coli growth-2	AddAB inh	Tat export inh
CCCCc1ccc(NC(=O)CSc2nc3ncccc3[nH]2)cc1	4.7	0.659	2.3	4.2	-9.7
CN(C)CCCNc1cc(C(C)(C)C)nc2c(-c3ccc(Cl)cc3)cnn12	2.1	0.273*	-5.0	-4.1	14.3
COc1ccc(C=NNC(=O)c2ccc(NC(=O)C3CCCCC3)cc2)cc1O	·	0.646	·	·	·
CCOC(=O)NN=Cc1ccc([N+](=O)[O-])o1	·	0.455*	·	·	·
O=C(C1=CC(C2CC2)CC(OCCCCO)O1)N1CCN(Cc2ccc3c(c2)OCO3)CC1 (stereo not given)	·	0.683	·	·	·
CCCCNC(=S)Nc1ccc(C(F)(F)F)cc1	10.3	0.565	11.1*	11.0	-0.5
O=C(O)c1ccc(NC(=S)NCc2ccccc2)cc1	1.2	0.67	0.3	2.8	-7.9
CCCCNC(=S)Nc1ccc([N+](=O)[O-])cc1	3.5	0.524*	4.4	7.9	14.0
Cc1ccc2nc(SCC(=O)Nc3ccc4c(c3)OCCO4)[nH]c2c1	-1.1	0.652	0.3	1.1	-0.9
Cc1c(Cl)cnn1CC(=O)NC1C(=O)N2C(C(=O)O)=C(CSc3nnnn3C)CSC12 (stereo not given)	7.6	0.074*	-1.9	-1.9	-0.1
CCN1CC2C3C(=O)N(C)C(=O)C3[C@](CC)(C1=O)N2C(=O)c1ccc(Cl)cc1 (stereo not given in full)	·	0.671	·	·	·
Cc1ccc(C(=O)NC(=S)NNC(=O)COc2ccc([N+](=O)[O-])cc2)cc1	-4.7	0.639	-3.0	0.9	-0.9
COc1ccc(C=CC(=O)Nc2cc(S(=O)(=O)N3CCCCC3)ccc2N2CCCCC2)cc1OC	·	0.697	·	·	·
CCC(=O)ON=C(N)c1ccc(Oc2cc(C)c(Cl)c(C)c2)c([N+](=O)[O-])c1	·	0.639	·	·	·
Cc1cccc(Nc2nc(NCc3ccco3)c3ccccc3n2)c1	4.4	0.432*	4.6	2.2	-12.9
Cc1ccc(C(=O)N/C(=C\c2ccc(-c3ccc(Br)cc3)o2)C(=O)NCCCN(C)C)cc1	3.2	0.499*	-1.6	-0.1	7.7
Cc1cc(C(F)F)nn1CC(=O)NC1C(=O)N2C(C(=O)O)=C(CSc3nnnn3C)CSC12 (stereo not given)	3.3	0.187*	4.2	4.6	-8.5
O=C(O)c1ccccc1O	4.1	0.702	0.5	2.8	11.4
COCCN1C(=O)NC(c2ccccc2)C(C(=O)OC)C1C (stereo not given)	·	0.696	·	·	·
CCCCCCCCCCn1c2c(c(=N)c3c1CCC3)CCC2	8.0	0.224*	8.2	4.9	0.8
O=C1C(=O)c2cccnc2-c2ncccc21	100.8*	·	·	·	·
Cc1ccc(S(=O)(=O)Nc2cc(C)on2)cc1	1.4	0.692	-1.1	2.4	-0.8
Cc1ccc(NC(=O)Nc2ccno2)cc1	6.6	0.449*	2.1	2.3	·
C=CCNC(=S)NN=C(C)c1ccccn1	·	0.528*	·	·	·
CC(C)CCNC(=S)Nc1ccc([N+](=O)[O-])cc1	7.1	0.574	6.7	7.1	-4.1
COC(=O)c1ccc(C=NOCC(=O)NCc2ccc(F)cc2)cc1	·	0.691	·	·	·
COc1ccc(C(=O)N2CCOC2CNC(=O)C(=O)NCc2ccc3c(c2)OCO3)cc1 (stereo not given)	0.5	0.508*	-0.2	-0.2	3.8

Screens as filed in PubChem.
